Source: PubChem BioAssay (NCI)
About 83,000 compounds went through this panel and 20% of them were active in at least one assay; those are over-represented in the sample as a whole.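 Single-dose data. Exposure time 48 hours. Values below 10 considered active.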 Active and inactive are the calls of the source.

Key:
Assay in all cases: NCI-60 one-dose screen, 48 h (100 = growth as untreated, 0 = no growth, -100 = all killed)
Details in all cases: 10 µM unless noted
[1] = tested on: DU-145 prostate
[2] = tested on: K-562 leukemia
[3] = tested on: MALME-3M melanoma
[4] = tested on: MDA-MB-231 breast
[5] = tested on: RXF 393 renal
[6] = tested on: SF-268 CNS
[7] = tested on: SF-295 CNS
[8] = tested on: SF-539 CNS
[9] = tested on: UACC-257 melanoma
[10] = tested on: M14 melanoma
[11] = tested on: HCT-15 colon
[12] = tested on: HT29 colon
[13] = tested on: SNB-75 CNS
[14] = tested on: SNB-19 CNS
[15] = tested on: U251 CNS
[16] = tested on: PC-3 prostate
[17] = tested on: UACC-62 melanoma
[18] = tested on: SK-MEL-28 melanoma
[19] = tested on: SK-MEL-5 melanoma
[20] = tested on: LOX IMVI melanoma

Measured: growth

N#CC1=C(N)Oc2c(c(N)nn2-c2ccccc2)C1c1ccc(Cl)cc1 (configuration not stated)
inactive: [1] 99.6% | [2] 106% | [3] 106% | [4] 87.5% | [5] 93.8% | [6] 94.1% | [7] 96.6% | [8] 98.4% | [9] 105% | [10] 103% | [11] 107% | [12] 107% | [13] 77.3% | [14] 94.7% | [15] 94.9% | [16] 91.7% | [17] 86% | [18] 100%

C=C1CC[C@@H](C(=O)OC)Cc2nc(C)ccc21
inactive: [1] 119% | [2] 101% | [3] 105% | [4] 108% | [5] 118% | [6] 109% | [7] 98.4% | [8] 99.3% | [9] 94.4% | [10] 105% | [11] 102% | [12] 104% | [13] 100% | [14] 97.1% | [16] 98.4% | [19] 101% | [17] 96.9% | [18] 107%

COc1cc(NC(C)CN(CC(C)C)C(C)C)c2ncccc2c1 (configuration not stated)
inactive: [1] 106% | [2] 98.1% | [3] 104% | [4] 81.1% | [5] 113% | [6] 94.7% | [7] 110% | [8] 103% | [9] 99.5% | [10] 102% | [11] 101% | [12] 97.5% | [13] 80.4% | [14] 116% | [15] 100% | [16] 80.5% | [17] 106% | [20] 94.7% | [18] 122%

Oc1cccc2ccc(N/N=C/c3cc(CN4CCCCC4)c(O)c4ncccc34)nc12
inactive: [1] 24.1% | [2] 13.1% | [3] 19.1% | [6] 12.6% | [9] 13.4% | [11] 20.6% | [12] 14.7% | [13] 27.4% | [14] 19.9% | [18] 23%
active: [4] -4.71% | [5] 9.94% | [7] -5.38% | [8] 4.73% | [10] -24.8% | [15] -1.42% | [16] 5.8% | [17] 8.94% | [20] -58.4%

CC(=O)O[C@H]1CC[C@]2(C)[C@H]3C(=O)C=C4[C@@H]5C[C@](C)(C(=O)N6CCCNCC6)CC[C@]5(C)CC[C@@]4(C)[C@]3(C)CC[C@H]2C1(C)C
inactive: [6] 69.6% | [7] 60.2% | [9] 75.7% | [13] 80.1% | [17] 13.7%
active: [1] 4.85% | [2] -11.3% | [3] -71.7% | [4] -84.6% | [5] -89.4% | [8] -92.9% | [10] 6.84% | [11] -96.5% | [12] -63.5% | [14] 9.77% | [15] -94.5% | [16] 6.04% | [18] -74.5%
